Data published in PubChem BioAssay AID602384 (National Center for Advancing Translational Sciences (NCATS), 2012).
Active and inactive are the calls of the source. Calls come from the whole dose curve; as a rule, active = well fitted curve in the direction sought with a large enough effect; inactive = no such curve, though single readings can be large or run the other way.

target: Pyruvate kinase PKM (Homo sapiens) (UniProt P14618); experiment: qHTS for Activators of Human Muscle Isoform 2 Pyruvate Kinase: Extended Characterization; settings: purified PKM2, ATP production, Kinase-Glo luminescence
Description: Human pyruvate kinase muscle 2 (hPK-M2) enzyme was supplied as a highly purified (>95% pure) preparation from Harvard Medical School and assayed for its ability to generate ATP from ADP using phosphoenolpyruvate (PEP) as a substrate. ATP generation was detected in a coupled reaction by luciferase-mediated luminescence, an ATP-dependent process. Pyruvate kinase substrates, PEP and ADP, were present in the assay at Km and approximately 10-fold below Km respectively. The enzyme was assayed at an intermediate level of activity to screen for both inhibitors and activators. NIH Chemical Genomics Center [NCGC] NIH Molecular Libraries Probe Centers Network [MLPCN] MLPCN Grant: MH085679 Assay Submitter (PI): Matthew G. Vander Heiden, Harvard Medical School
Three uL of substrate mix (at r.t.) in assay buffer (50 mM Imidazole pH7.2, 50 mM KCl, 7 mM MgCl2, 0.01% Tween 20, 0.05% BSA) was dispensed into white solid bottom 1,536 well microtiter plates so that the final concentrations of substrates in the assay were 0.1 mM ADP and 0.5 mM PEP. 23 nL of compound were delivered by a pin tool and 1 uL of enzyme mix (final concentration of 0.1 nM) in assay buffer (4 degree Celsius) was added. Plates were incubated at room temperature for 1 hour. Two uL of detection mix (Kinase-Glo, Promega; at 4 degree Celsius protected from light) was added and luminescence read by a ViewLux (Perkin Elmer) at 1 second exposure/plate. Data were normalized to the uninhibited (column 3) and AC100 inhibition (no enzyme in column 2). To monitor activation, the first column contained a titration of the activator, NCGC00031955-03 (16-point 1:2 dilutions in duplicate starting at 57 uM) and the first 16 rows of column 4 contained 57 uM of NCGC00031955-03.

Chain of Pyruvate kinase PKM (Homo sapiens) (P14618 whole entry, looked up, canonical isoform): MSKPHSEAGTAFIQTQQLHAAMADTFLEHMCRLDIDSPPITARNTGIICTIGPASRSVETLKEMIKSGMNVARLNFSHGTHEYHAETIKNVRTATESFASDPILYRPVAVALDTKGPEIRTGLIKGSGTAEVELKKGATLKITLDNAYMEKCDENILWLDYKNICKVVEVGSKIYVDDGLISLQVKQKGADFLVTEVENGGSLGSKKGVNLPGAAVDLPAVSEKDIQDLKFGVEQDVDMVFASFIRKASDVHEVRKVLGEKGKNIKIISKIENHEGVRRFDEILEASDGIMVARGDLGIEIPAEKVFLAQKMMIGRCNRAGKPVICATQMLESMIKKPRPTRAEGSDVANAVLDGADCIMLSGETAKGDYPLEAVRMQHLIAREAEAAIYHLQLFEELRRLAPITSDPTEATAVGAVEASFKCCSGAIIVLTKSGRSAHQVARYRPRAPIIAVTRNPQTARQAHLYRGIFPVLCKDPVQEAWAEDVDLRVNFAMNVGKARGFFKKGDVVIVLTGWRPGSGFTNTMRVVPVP

Potency, active:
Cc1cc2c(s1)c1cnn(Cc3c(Cl)ccc(C)c3F)c(=O)c1n2C 1260 nM
Cc1cc2c(s1)c1cnn(Cc3ccc(F)cc3F)c(=O)c1n2C 891 nM
COc1cccc(Cn2ncc3c4sc(S(C)=O)cc4n(C)c3c2=O)c1 (stereo not given) 73 nM
Cc1cc2c(s1)c1cnn(Cc3cc(F)c(F)cc3F)c(=O)c1n2C 1120 nM
Cc1cc2c(s1)c1cnn(Cc3cc(F)ccc3F)c(=O)c1n2C 1120 nM
